Compounds with a hit are over-represented: about 1.1% of the library has one in this group of screens.
rTrxR1 inhibitor – inhibitors of rat thioredoxin reductase 1 | recombinant rTrxR1, NADPH fluorescence consumption, selenite substrate | Potency, µM (series often up to 114 µM), for the others: at the highest dose activity change, negative = inhibition, hits mostly inhibitors | hit rate 1% among 390,000; further: nearly all actives have a fitted effect of over 65% in size
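Rat TrxR1 (90 nM in the dispensed reagent) was pre-reduced with 400 uM NADPH for 5 min at room temperature, then incubated with compound for 15 min. After 400 uM selenite was added, NADPH fluorescence (Ex 340/Em 450 nm) was followed for 8 min.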
mIDH1 inhibitor – blocks human mutant IDH1 R132H enzyme | Potency, µM (doses to about 76.6 µM), without a hit: top-dose activity change, negative = inhibition, hits mostly inhibitors | IDH1-R132H enzyme, NADPH consumption, diaphorase/resazurin fluorescence | AID 602179 | hit rate 0.093% among 390,000; further: nearly all actives have a fitted effect of over 65% in size
Target sequence (O75874 whole entry R132H, stated change not applied): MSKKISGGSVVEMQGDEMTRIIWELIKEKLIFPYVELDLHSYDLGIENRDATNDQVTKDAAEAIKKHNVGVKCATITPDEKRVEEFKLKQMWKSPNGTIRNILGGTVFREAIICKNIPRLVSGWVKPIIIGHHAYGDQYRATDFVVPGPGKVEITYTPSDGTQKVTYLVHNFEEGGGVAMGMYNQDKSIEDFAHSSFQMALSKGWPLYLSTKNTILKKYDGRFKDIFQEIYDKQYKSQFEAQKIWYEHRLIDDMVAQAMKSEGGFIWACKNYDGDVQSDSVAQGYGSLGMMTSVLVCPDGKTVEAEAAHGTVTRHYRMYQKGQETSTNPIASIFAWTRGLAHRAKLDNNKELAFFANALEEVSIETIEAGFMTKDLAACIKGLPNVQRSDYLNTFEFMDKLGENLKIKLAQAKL
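IDH1-R132H (0.5 ug/mL dispensed) in pH 7.5 Tris buffer was preincubated 30 min with compound, then given a substrate mix of 0.016 mM NADPH and 2 mM alpha-KG for 80 min at room temperature; remaining NADPH was read by diaphorase/resazurin fluorescence.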
TrxR1 substrate – substrates of rat thioredoxin reductase 1; Potency, µM (highest dose often 114 µM), inactives show at the highest dose activity change, negative = substrate turnover; O89049; purified TrxR1 substrate turnover, NADPH consumption readout; AID 588456; hit rate 0.01% among 390,000; further: nearly all actives have a fitted effect of over 50% in size
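Rat TrxR1, dispensed at 90 nM, was prereduced with 400 uM NADPH (final) for 5 min at ~22 deg C, then incubated with compound 15 min before 400 uM selenite. A first-read NADPH fluorescence drop versus no-compound background flagged substrates.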
RGS4 inh – blocks human RGS4-accelerated GTP hydrolysis. Transcreener GDP fluorescence polarization, RGS4-accelerated GTP hydrolysis. hit rate 0.039% among 390,000. Potency, µM (titrated, usually from 114 µM), without a hit: at the top dose activity change, negative = inhibition, usual class: inhibitors; further: nearly all actives have a fitted effect of over 75% in size
Target sequence (P49798 whole entry, looked up): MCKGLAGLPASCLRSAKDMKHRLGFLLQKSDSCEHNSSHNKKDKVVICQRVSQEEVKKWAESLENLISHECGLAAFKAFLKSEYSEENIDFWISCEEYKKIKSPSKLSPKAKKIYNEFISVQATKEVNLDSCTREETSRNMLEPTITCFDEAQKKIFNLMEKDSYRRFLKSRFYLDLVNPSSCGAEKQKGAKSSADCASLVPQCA
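MLSMR compounds (23 nl, pin-transferred) preincubated 10 min at room temperature with a 500nM (2x) first reagent, then RGS4 at 900nM (2x) plus Transcreener GDP mix added; fluorescence polarization (620/688 nm) read before and after 90 min at 30 °C.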
Eya2 phos inh – Eya2 (human) phosphatase inhibition. O00167. recombinant Eya2, OMFP fluorescence dephosphorylation (OMFP is methylfluorescein phosphate). Potency, µM (series often up to 76.9 µM), for inactives: at the top dose activity, negative = inhibition, actives largely listed as inhibitors. hit rate 0.006% among 330,000
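Eya2 (0.2 uM) preincubated 10 min at ambient with compound, then OMFP substrate added at 50 uM; 10 min reaction in 50 mM HEPES pH 7.5, 50 mM NaCl, 5 uM MgCl2, 0.05% BSA, 1 mM DTT. Fluorescence read at Ex 485/Em 525 nm.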
Starred values were filed as active, the others as inactive; ? = inconclusive; / = no result given; ! = not active in a repeat; [ ] = another dose, or the depositor's remark. The call rests on the fitted dose curve; in most records, active means well fitted curve in the direction sought with a large enough effect; inconclusive means small, poorly fitted or top-dose-only effect, or another doubt; inactive means no such curve, though single readings can be large; an effect the other way counts as inactive or inconclusive. On the % scale 0 is the no-effect control and ±100 the full control effect; potency means the concentration at half of the fitted maximal effect.

SMILES | rTrxR1 inhibitor | mIDH1 inhibitor | TrxR1 substrate | RGS4 inh | Eya2 phos inh
CCOC(=O)C1C(=O)NC(SCC(=O)OC)=C(C#N)C1c1ccccc1OCC (stereo unspecified) | 12% | -3% | 0% | 0% | /
CCOc1cc(NC(=S)NCCCN2CCOCC2)c(OCC)cc1NC(=O)CC(C)C | 22µM* | -3% | 1%[57.1 µM] | -4% | -17%
CC(=O)c1cccc(-n2c(CCC(=O)O)ccc2-c2ccc(C)cc2)c1 | ? | -13% | 4%[57.1 µM] | -19% | 6%
Cc1cccc(NC(=S)NCC(c2ccccc2)N(C)C)c1 (stereo unspecified) | 2% | -5% | -4% | 7% | 4%
COC(=O)C1(C)NC(c2ccc(Cl)cc2)C2C(=O)N(c3ccccc3)C(=O)C21 (stereo unspecified) | 17% | 2% | -2% | 8% | -9%
COC(=O)Cn1c(C)nc([N+](=O)[O-])c1Br | 16µM* | 3% | 9%[57.1 µM] | 0% | -2%
CC(C)(C)c1cc(N2CCOCC2)n2ncc(-c3ccc(Cl)cc3)c2n1 | 89µM* | 3% | 174% | -19%[56.9 µM] | -4%
O=C(NCCc1ccccc1)c1ccc(=O)oc1 | -19% | 6% | -19% | 5% | -24%
O=C(NC(=S)Nc1cccc2cc(O)ccc12)c1ccco1 | 79µM* | -4% | -11% | -33% | 7%
CCOC(=O)c1ccc(N2C(=O)C3CC=CCC3C2=O)cc1 (stereo unspecified) | -7% | 1% | 10%[57.1 µM] | 6% | 4%
NC(N)=N/N=C/c1ccc(OCc2ccccc2Cl)cc1 | 4%[57.1 µM] | 0% | 4%[57.1 µM] | 6% | 35µM*
O=C1Cc2cc(CCN3CCN(c4nsc5ccccc45)CC3)c(Cl)cc2N1 | 17%[57.1 µM] | / | 12%[57.1 µM] | 17µM* | -4%
O=C(C(Cl)Cl)N1CC2CCC(CC2)C1 | -16% | 1% | -8% | 0% | /
COc1coc(C(O)CN)cc1=O (stereo unspecified) | 35% | 5% | 8% | -4% | 7%
O=C(/C=C/c1ccccc1Cl)c1ccccc(=O)c1O | 35µM* | 0% | -7% | ? | 5%
COc1ccc(NC(=O)/C(Cl)=C(/Cl)S(=O)(=O)Cc2ccccc2)cn1 | 7.1µM* | 4% | 11%[57.1 µM] | ? | 13%
O=C1ON=C(c2ccc(Cl)c([N+](=O)[O-])c2)/C1=C/c1cccc([N+](=O)[O-])c1O | 14% | -14% | 3% | -7% | -4%
O=C1CC(Sc2nnnn2-c2ccccc2)C(=O)N1c1cccc(Cl)c1 (stereo unspecified) | 32µM* | -4% | -1% | -4% | -3%
COc1ccc(-c2ccc(/C=N/NC(=O)c3cccnc3)o2)c([N+](=O)[O-])c1 | -4%[57.1 µM] | 4% | -22%[57.1 µM] | -16% | 9%
COc1ccccc1S(=O)Cc1ccc(C(=O)NCCc2ccc(Cl)cc2)o1 (stereo unspecified) | 18µM* | 14% | 2% | -14% | -13%
Cc1ccccc1Cn1c(CN2CCCC(C)C2)nc2c1c(=O)n(C)c(=O)n2C (stereo unspecified) | 15% | -6% | 5% | 13% | /
O=c1ccc(N=Nc2ccccc2)ccc1O | -31%[57.1 µM] | 3% | -18%[57.1 µM] | 3% | ?
O=c1cc(C23CC4CC(CC(C4)C2)C3)[nH][nH]1 | 14µM* | 5% | 9% | -14% | /
COc1cc(NC(=O)c2cc(-c3ccc(C)cc3)on2)cc(OC)c1OC | 37% | -3% | 7% | -20% | 21%
O=C(NCc1ccco1)c1cccc2c1C(=O)c1ccc(/C=C/c3ccccc3)cc1S2(=O)=O | 22µM* | -8% | -2%[57.1 µM] | ? | -7%
SMILES | rTrxR1 inhibitor | mIDH1 inhibitor | TrxR1 substrate | RGS4 inh | Eya2 phos inh
Cc1ccc(/C=C/C(=O)Nc2cccc3ncccc23)o1 | 10µM* | 1% | -4% | ? | -21%
C#CCOCCOCCOCCNc1nc(N2CCN(C(=O)[C@H](Cc3cc4ccccc4[nH]3)n3cc([C@@H](N)C(C)CC)nn3)CC2)nc(N2CCN(C(=O)[C@H](CCCCN)n3cc([C@@H](N)CO)nn3)CC2)n1 (stereo partly specified) | / | / | / | / | -5%
Cc1ccc(Cn2ncc(Cl)c(Cl)c2=O)cc1 | 6.3µM* | 8% | 5% | -24% | -3%
O=c1[nH]c(Nc2ccc(F)cc2)cc2ccccc12 | 11µM* | -5% | 32% | -35% | ?
CCCCC[C@H](O)/C=C/[C@H]1[C@H](O)CC(O)[C@@H]1C/C=C\CCCC(=O)O (stereo partly specified) | / | / | / | 27µM* | /
Cc1ccc(NC(=O)c2cc(N3C(=O)CCC3=O)ccc2N2CCOCC2)cc1 | -14% | 6% | -18%[57.1 µM] | -9% | 3%
N#Cc1ccccc1CN1C(=O)NC(Cc2c[nH]c3ccccc23)C1=O (stereo unspecified) | 23%[57.1 µM] | 2% | 10%[57.1 µM] | -7% | -4%
CC1CCCN(C(=O)CCS(=O)(=O)Cc2ccccc2)C1 (stereo unspecified) | 16% | 12% | 4% | 29% | -2%
CCOC(=O)COc1ccc(Br)cc1/C=C\c1[nH]c(=O)[nH]c(=O)c1[N+](=O)[O-] | 45µM* | ? | -9% | ? | -2%
O=C(c1ccccc1)n1c(=O)c(F)cn(COCCBr)c1=O | 45µM* | 3% | 9% | -1% | -22%
CCOC(=O)C1(C)C(C(=O)OC)=C(c2ccc(OC)cc2)c2ccccc2N1C(=O)OC (stereo unspecified) | 40µM* | 1% | 3% | -31% | -15%
O=C(/C=C/c1ccco1)Nc1cc(Cl)ccc1C(=O)O | 13µM* | 21% | -19% | -17% | 8%
NC1=C(Cl)C(=O)c2ccccc2C1=O | 13µM* | -4% | -10% | -30% | /
Nc1ccc2nc(-c3ccc(-c4nc5ccc(N)cc5[nH]4)cc3)[nH]c2c1 | 1%[57.1 µM] | 3% | 0%[57.1 µM] | ? | 9%
O=C(NC(=S)Nc1ccc2c(c1)OCCO2)c1ccccc1 | 7.1µM* | 3% | 0% | ? | -5%
O=S(=O)(O)CCS | 17% | -2% | 0% | -2% | /
Cc1cc(N)ccc1-n1c(C)ccc1C | ? | -2% | -9% | -37% | 13%
CCS(=O)(=O)c1cc([N+](=O)[O-])c(Sc2ccccc2NC(C)=O)s1 | 8.9µM* | -3% | 10%[57.1 µM] | -43% | 5%
C/C=C/C=C\C(=O)Nc1cccc(C2=NOC3(C2)C[C@H](C(N)=O)N(C(=O)CC#N)C3)c1 (stereo partly specified) | 22µM* | 4% | 1% | ? | -5%
COc1ccc(C(C#N)N2CCC(c3ccccc3)=N2)cc1OC (stereo unspecified) | 3.2µM* | 5% | 3%[57.1 µM] | -13% | -5%
O=C(c1ccccc1NS(=O)(=O)c1ccc([N+](=O)[O-])cc1[N+](=O)[O-])N1O[C@@H]2C=C[C@H]1C2 | 3.2µM* | -2% | 0% | -42% | -6%
CC1(C)Cc2noc(N)c2C(C)(C)N1O | 1.6µM* | 3% | 4% | 3% | -1%
